Data reported in PubChem BioAssay.
A number with no mark means an inactive call. The source made the active and inactive calls.

test: plasmodial surface anion channel blockers, osmotic lysis – cell-based, P. falciparum Indochina, OD700, 2 h, primary screen (AID 1155);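 note: lysis reports solute entry through the parasite surface anion channel PSAC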; settings: P. falciparum Indochina infected erythrocytes, higher = more signal, called active from +8 up or from −8 down

| Compound | z-score |
| --- | --- |
| C[N+](C)(C)CCCC[C@@H]1NC(=O)[C@@H]2C[C@H](C(=O)O)[C@H](c3cccc(OCCO)c3)N2C1=O | 0.157 |
| COCCOC(=O)N1C(=O)[C@@]2(c3cc(C#CCC(C(=O)OC)C(=O)OC)ccc31)[C@H](c1ccc(OCCO)cc1)N1[C@H](c3ccccc3)[C@H](c3ccccc3)OC(=O)[C@H]1[C@@H]2C(N)=O | 1.58 |
| Cc1cc(C)c(C(O)C2C=CC3C(=O)N(c4ccccc4)C(=O)C3N2Nc2ccc([N+](=O)[O-])cc2)c(C)c1 (stereo not given) | 1.76 |
| O=C(CS)NCCCCCNC(=O)[C@@H]1C[C@@H]2C(=O)N3CCC[C@H]3C(=O)N2[C@@H]1c1ccc(O)cc1 | 0.508 |
| C[C@@H]1ON(c2ccccc2)[C@H](c2ccccc2)[C@H]1C(=O)N1C(=O)OC[C@H]1Cc1ccccc1 | 0.282 |
| [N-]=[N+]=Nc1ccccc1[C@@H]1OC(c2ccc(OCCCO)cc2)=N[C@]1(CCS(=O)(=O)c1ccccc1)C(=O)NCc1ccccc1 | 23.5 (active) |
| COc1ccc([Si](C)(C)[C@@H]2[C@@H](CC(=O)N(CCO)Cc3ccccc3)O[C@]3(C(=O)N(Cc4ccc(N5CCOC5=O)cc4)c4ccccc43)[C@H]2C)cc1 | 1.62 |
| COc1ccccc1CN1C(=O)c2ccccc2[C@@H](C(=O)NCC(C)C)[C@@H]1c1ccc(CO)cc1 | 0.157 |
| COC(=O)[C@@]1(Cc2ccc(F)cc2)[C@@H]2[C@@H](CC(=O)[C@H]2CC(=O)C(=O)N2CCCC2)CN1C(=O)c1ccccc1 | 0.367 |
| CC1CC/C=C\[C@H]2OC34C=CCN(c5ccc(Cl)cc5)C(=O)[C@H]3N(C(CO)C(C)C)C(=O)[C@]4(C)C2C(=O)O1 (stereo not given in full) | 0.798 |
| C=CCC(OC(C)=O)[C@@H]1[C@@H](N(Cc2cccc3ccccc23)C(=O)Cc2ccc(F)cc2)c2cc(OCCCO)ccc2N1C(=O)Cc1ccc(OC)cc1 (stereo not given in full) | -0.262 |
| COC(=O)[C@]1(Cc2ccccc2CN=[N+]=[N-])N=C(c2ccc(OCCCO)cc2)O[C@@H]1c1ccccc1 | 26.4 (active) |
| CCCc1cc2c(n1Cc1ccc(OC)cc1)C(C)C1CN(C(=O)c3ccccc3)C(C)(C(=O)OC)C21 (stereo not given) | 0.713 |
| CN(C)C(=O)[C@@]1(CCC(=O)OC(C)(C)C)N=C(c2ccc(OCCCO)cc2)O[C@H]1c1ccccc1N=[N+]=[N-] | 32.2 (active) |
| CCN(CC)c1ccc(N2CC=CC34O[C@@H]5/C=C\CCCOC(=O)C5[C@H]3C(=O)N(CCCCCO)[C@@H]4C2=O)cc1 (stereo not given in full) | 0.0039 |
| COC(=O)[C@@]1(Cc2ccc(F)cc2)[C@H]2c3cc(C(=O)N(C)C)n(CCSCCO)c3C[C@H]2CN1C(=O)c1ccccc1 | -0.383 |
| C=CCNC(=O)[C@@H]1[C@H]2C(=O)O[C@H](c3ccccc3)[C@H](c3ccccc3)N2[C@H](c2ccc(O)cc2)[C@@]12C(=O)Nc1ccc(C#CCCO)cc12 | -0.785 |
| COC(=O)C(CC#Cc1ccc2c(c1)[C@]1(C(=O)N2)[C@H](c2ccccc2OCCO)N2[C@H](c3ccccc3)[C@H](c3ccccc3)OC(=O)[C@H]2[C@@H]1C(=O)Nc1nc2ccccc2s1)C(=O)OC | 1.71 |

| Compound | z-score |
| --- | --- |
| COC(=O)[C@@]1(Cc2ccc(OC)cc2)[C@H]2c3cc(C(=O)N4CCCC4)n(CCc4ccc(O)c(OC)c4)c3C[C@H]2CN1C(=O)c1ccccc1 | 0.626 |
| CCOC(=O)C[C@H]1[C@H](OC(=O)c2ccccc2-c2ccccc2)[C@@H](NC(=O)c2ccccc2)c2cc(OCCCO)ccc2N1C(=O)Cc1ccc(OC)cc1 | 0.318 |
| C=C(/C(=C/C[C@@H](OC(=O)c1ccncc1)c1ccccc1OCCO)c1cnc2ccccc2c1)C(C)C | 4.55 |
| COCCOC(=O)N1C(=O)[C@@]2(c3cc(C#CCC(C(=O)OC)C(=O)OC)ccc31)[C@H](C(=O)N1CCCCCCC1)[C@H]1C(=O)O[C@H](c3ccccc3)[C@H](c3ccccc3)N1[C@@H]2c1ccc(O)cc1 | 0.444 |
| NC(=O)NCC#Cc1ccc2c(c1)[C@]1(C(=O)N2)[C@H](c2ccc(OCCO)cc2)N2[C@H](c3ccccc3)[C@H](c3ccccc3)OC(=O)[C@H]2[C@@H]1C(=O)N1CCCCCCC1 | 1.05 |
| C=C(CCCC)/C(=C/C[C@H](OC(=O)c1ccncc1)c1ccc(CO)o1)c1cc(C(=O)OC)ccc1OC | 0.756 |
| O=C1N(CCS(=O)(=O)c2ccccc2)Cc2ccccc2C[C@@]12COC(c1ccc(OCCCO)cc1)=N2 | 15.1 (active) |
| C[N+](C)(C)CCCCNC(=O)[C@H]1C[C@H]2C(=O)NCC(=O)N2[C@H]1c1ccc(O)cc1 | 0.0681 |
| CC(C)N1C(=O)c2ccccc2[C@](C)(C(=O)O)[C@@H]1c1ccc(CO)cc1 | -0.103 |
| C[N+](C)(C)CCCCCCNC(=O)[C@@H]1C[C@@H]2C(=O)NCC(=O)N2[C@@H]1c1ccc(O)cc1 | -0.196 |
| COCCCNC(=O)[C@@]1(Cc2ccccc2CN=[N+]=[N-])N=C(c2ccc(OCCCO)cc2)O[C@H]1c1ccccc1N=[N+]=[N-] | 30.8 (active) |
| COC(=O)[C@@]1(Cc2ccc(OC)cc2)[C@H]2c3cc(C(=O)N(C)C)n(CCF)c3C[C@H]2CN1C(=O)c1ccccc1 | 0.847 |
| C=CCNC(=O)[C@H]1[C@@H]2C(=O)O[C@@H](c3ccccc3)[C@@H](c3ccccc3)N2[C@@H](c2ccc(OCCO)cc2)[C@]12C(=O)N(C(=O)OCCOC)c1ccc(C#CC3=CCCCC3)cc12 | 1.76 |
| O=C1C2C=CC(C(O)c3cccc4ccccc34)N(Nc3ccccc3)C2C(=O)N1c1ccccc1 (stereo not given) | 2.06 |
| COc1ccc(C#Cc2ccc3c(c2)[C@]2(C(=O)N3)[C@H](C(=O)O)[C@H]3C(=O)O[C@H](c4ccccc4)[C@H](c4ccccc4)N3[C@@H]2c2ccc(OCCO)cc2)cc1 | -0.266 |
| C=CCOC(=O)[C@H]1[C@@H]2C(=O)O[C@@H](c3ccccc3)[C@@H](c3ccccc3)N2[C@@H](c2ccc(OCCOC(=O)[C@H]3C[C@H]4C(=O)N[C@@H](CCCCN(C)C)C(=O)N4[C@H]3c3ccc(O)cc3)cc2)[C@]12C(=O)Nc1ccccc12 | 0.332 |
| COC(=O)[C@@]1(Cc2ccccc2)[C@H]2c3cc(C(=O)N(C)C)n(Cc4ccccn4)c3C[C@H]2CN1C(=O)c1ccccc1 | 0.458 |
